Experimental data reported in PubChem BioAssay AID1159580 (chemical genetic matrix, 2015).
Where “and” joins values, the source holds several entries; their conditions need not be identical. Equal values may be shown once. In all, about 5,500 compounds went through this assay and about 2,000 (36%) were called active. Not shown: some 18% with an inconclusive outcome. No stated cut-off is given here; in the data, active means normalized growth mostly below about 0.91 (no sharp cut-off); inconclusive means no clear call, values can overlap the other calls; inactive means mostly above about 0.92. The list shows a part of the results.

Experiment: chemical genetic growth profiling, strain panel (AID 1159580);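 further: tested at 20 µM; growth read once vehicle control cultures reached saturation at 30 °C; 1 = growth at the plate median or of vehicle wells; lower values mean less growth of the strain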
Details: S. cerevisiae deletion strains, growth OD

Measured: normalized growth

CC(CCC(=O)O)[C@H]1CCC2C3CC[C@@H]4CCCC[C@]4(C)C3CC[C@@]21C (stereo partly drawn)
inactive: locus YAL013W, strain DEP1, hits give low values 0.995 | locus YAL021C, strain ccr4, hits give low values 1.01 | locus YAL026C, strain drs2, hits give low values 1.01 | locus YAL030W, strain snc1, hits give low values 1.01 | locus YBL061C, strain skt5, hits give low values 1.02 | locus YBR009C, strain hhf1, hits give low values 1.01 | locus YBR021W, strain FUR4, hits give low values 0.987 | locus YBR023C, strain chs3, hits give low values 1.03 | locus YBR171W, strain sec66, hits give low values 1.02 | locus YBR229C, strain ROT2, hits give low values 0.991 | locus YBR231C, strain swc5, hits give low values 1.03 | locus YBR279W, strain paf1, hits give low values 1.01 | locus YCL011C, strain gbp2, hits give low values 1.02 | locus YCL016C, strain dcc1, hits give low values 1.04 | locus YCL029C, strain bik1, hits give low values 0.98 | locus YCL061C, strain MRC1, hits give low values 1.02 | locus YCL069W, strain vba3, hits give low values 1.01 | locus YCR088W, strain abp1, hits give low values 1.01 | locus YDL005C, strain med2, hits give low values 0.999 | locus YDL035C, strain GPR1, hits give low values 0.982 | locus YDL040C, strain nat1, hits give low values 1.01 | locus YDL074C, strain BRE1, hits give low values 0.973 | locus YDL101C, strain DUN1, hits give low values 1.01 | locus YDL185W, strain tfp1, hits give low values 0.977 | locus YDL192W, strain arf1, hits give low values 0.98 | locus YDR001C, strain nth1, hits give low values 1.01 | locus YDR069C, strain doa4, hits give low values 0.994 | locus YDR101C, strain arx1, hits give low values 0.983 | locus YDR137W, strain rgp1, hits give low values 1.05 | locus YDR150W, strain NUM1, hits give low values 0.995 | locus YDR159W, strain sac3, hits give low values 0.998 | locus YDR162C, strain NBP2, hits give low values 1.04 | locus YDR195W, strain ref2 0.981 | locus YDR297W, strain sur2, hits give low values 1.01 | locus YDR318W, strain mcm21, hits give low values 0.988 | locus YDR334W, strain swr1, hits give low values 1 | locus YDR335W, strain msn5, hits give low values 1 | locus YDR388W, hits give low values 0.987 | locus YDR392W, strain spt3, hits give low values 0.943 | locus YDR502C, strain sam2, hits give low values 0.979 | locus YEL003W, strain gim4, hits give low values 1.01 | locus YEL037C, strain rad23, hits give low values 0.993 | locus YEL061C, strain CIN8 (second series), hits give low values 1.01 | locus YEL061C, strain CIN8, hits give low values 0.995 | locus YER015W, strain faa2, hits give low values 1 | locus YER016W, strain bim1, hits give low values 1.01 | locus YER110C, hits give low values 0.986 | locus YER111C, strain swi4, hits give low values 1.02 | locus YER155C, strain BEM2 (second series), hits give low values 1.03 | locus YER155C, strain BEM2, hits give low values 0.989 | locus YER167W, strain BCK2, hits give low values 0.98 | locus YFR010W, strain ubp6, hits give low values 0.997 | locus YGL078C, strain dbp3, hits give low values 0.989 | locus YGL086W, strain mad1, hits give low values 0.985 | locus YGL167C, strain pmr1, hits give low values 1.01 | locus YGL173C, strain kem1, hits give low values 1.01 | locus YGL227W, strain vid30, hits give low values 1.02 | locus YGL240W, strain doc1, hits give low values 1.03 | locus YGL248W, strain PDE1, hits give low values 1 | locus YGL253W, strain hxk2, hits give low values 1 | locus YGR078C, strain PAC10, hits give low values 1.02 | locus YGR135W, strain pre9, hits give low values 1.02 | locus YGR252W, strain gcn5, hits give low values 1.08 | locus YHR013C, strain ard1, hits give low values 1.02 | locus YHR027C, strain rpn1, hits give low values 0.995 | locus YHR030C, strain SLT2, hits give low values 0.997 and 0.97 | locus YHR079C, strain IRE1 (second series), hits give low values 0.981 | locus YHR079C, strain IRE1, hits give low values 0.973 | locus YHR094C, strain hxt1, hits give low values 0.985 | locus YHR129C, strain ARP1, hits give low values 0.995 | locus YHR142W, strain chs7, hits give low values 1 | locus YHR200W, strain rpn10, hits give low values 0.995 | locus YIL066C, strain RNR3, hits give low values 0.992 | locus YIL073C, strain SPO22, hits give low values 1.02 | locus YIL125W, strain kgd1, hits give low values 0.988 | locus YIR030C, strain dcg1, hits give low values 0.985 | locus YJL092W, strain hpr5, hits give low values 1.01 | locus YJL095W, strain BCK1 (second series), hits give low values 1 | locus YJL095W, strain BCK1, hits give low values 1.02 and 0.968 | locus YJL115W, strain asf1, hits give low values 1.01 | locus YJL129C, strain trk1, hits give low values 1.03 | locus YJL134W, strain LCB3, hits give low values 0.996 | locus YJL154C, strain vps35, hits give low values 1.01 | locus YJL164C, strain tpk1, hits give low values 1.02 | locus YJL166W, strain qcr8, hits give low values 1.01 | locus YJL168C, strain set2, hits give low values 0.983 | locus YJL187C, strain SWE1 (second series), hits give low values 1.01 | locus YJL187C, strain SWE1, hits give low values 1.01
